High-throughput results deposited in PubChem by several laboratories.
This is a sample that favours compounds with a hit; in the whole collection about 3.3% have one here.
Gli-Sufu block – blocks Gli-Sufu signaling in a luciferase reporter | AID 588413 | inhibition, % at 5 µM | Sufu-KO-LIGHT fibroblasts, Gli luciferase reporter luminescence | actives 0.74% (n = 340,000);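 active = inhibition above about 55%, limit read from the data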;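 note: 0% = DMSO-treated cells and 100% = wells with medium but no cells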
697 NFkB inh – inhibitors of the PMA/ionomycin-induced NF-kB reporter in 697 B cells; 697 B-cell NF-kB luciferase reporter, 16 h; inhibition, % at 4 µM; actives 0.33% (n = 330,000); AID 435022; in the data active = inhibition above about 35%
esBAF inh – inhibitors of esBAF chromatin remodeling in mouse ES cells. Bmi1-luciferase knock-in reporter, 24 h; 100% = twice the neutral-well signal. reporter increase, % at 12.5 µM. actives 2% (n = 350,000); in the data active = activation above about 40%;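 note: 0% = median of the plate's neutral control wells and 100% = double that signal; a rise in the Bmi1 reporter signal indicates esBAF inhibition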
SMARCA2 act – activators of SMARCA2 function. MG213 cells, MMTV-luciferase reporter, dexamethasone, overnight. activation, % at 9.1 µM. actives 1% (n = 370,000). AID 652017; in the data active = activation above about 7.8%;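 note: 0% = vehicle wells and 100% = reference activator wells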
Jurkat NFkB inh – inhibitors of the PMA/ionomycin-induced NF-kB reporter in Jurkat cells | PMA/ionomycin-induced NF-kB luciferase reporter, luminescence | actives 0.53% (n = 330,000) | inhibition, % at 4 µM | AID 435003; in the data active = inhibition above about 50%
SMARCA2 act conf – confirmation of SMARCA2 (BRM) function activators | shares compounds with SMARCA2 act | MG213 cells, MMTV-luciferase with dexamethasone, luminescence, overnight; MG213 cells expressing E1A, Rb sequestered; DMSO wells 0%, reference activator 100% | activation, % at 9.1 µM | actives 30% (n = 3,500);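 active = activation above its plate's cutoff, the mean activation of tested wells plus 3 SD, cut at about 7.9% in these data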
GAL4-VP16 Luc – counter-screen for SMARCA2 activators: GAL4-VP16 luciferase reporter activation. shares compounds with SMARCA2 act. HEK293 GAL4-VP16 pG5luc reporter, luciferase luminescence; scaled: DMSO wells 0%, SAHA wells 100%. activation, % at 9.1 µM. actives 41% (n = 3,500). AID 686939;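 active = activation above the solvent-only control well mean plus 3 SD, averaged across control plates, cut at about 5.2% in these data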
The depositor's hits bear a star; ! = not confirmed by another sample.

Results for CCOc1ccc(OCc2ccc(C(=O)NN)o2)cc1 ?
Gli-Sufu block: -65; 697 NFkB inh: -102; SMARCA2 act: 2; Jurkat NFkB inh: -20

How did O=C(Cc1cccs1)NCc1cccc(Br)c1 do in these assays?
Gli-Sufu block: -34; 697 NFkB inh: -24; esBAF inh: 20; SMARCA2 act: 9.2*; Jurkat NFkB inh: -1; SMARCA2 act conf: 4; GAL4-VP16 Luc: 7.8*

What do the screens show for `CCC(=O)N[C@@H]1CC[C@@H](CCn2cc(C3CC3)nn2)O[C@@H]1CO`?
esBAF inh: 1

How did COC(=O)c1cc(S(=O)(=O)N2CCCC2=O)c(Cl)cc1Cl do in these assays?
Gli-Sufu block: 2; 697 NFkB inh: -9; esBAF inh: 0; SMARCA2 act: 8.0*; Jurkat NFkB inh: -3; SMARCA2 act conf: 2; GAL4-VP16 Luc: 0

What do the screens show for `FC(F)(F)c1ccccc1Cc1c(-c2cccc(Cl)c2)nc2c3ccccc3ccn12`?
SMARCA2 act: 8.2*; SMARCA2 act conf: -4; GAL4-VP16 Luc: 1

What do the screens show for `CCOC(=O)Nc1ccc2c(c1)C(=NNC(=S)NC)c1ccccc1-2`?
SMARCA2 act: 9.8*; SMARCA2 act conf: 16*; GAL4-VP16 Luc: 8.4*

How did CCCN1[C@H](C(=O)Nc2nccs2)[C@@H](CO)[C@@H]2Cn3c(ccc(-c4ccccc4OC)c3=O)[C@@H]21 do in these assays?
esBAF inh: -2

What do the screens show for `CCNC(=O)Nc1ccc2c(c1)C(=O)N(C)[C@H]1CC[C@H](CC(=O)NCc3ccc(F)cc3)O[C@@H]1CO2`?
esBAF inh: -4

How did CCNC(=O)C[C@H]1C=C[C@@H](NC(=O)C2CCOCC2)[C@H](CO)O1 do in these assays?
esBAF inh: -2

Results for COc1ccc(C(=O)N2C(=S)NC(=O)/C2=C\c2ccc(C)cc2)cc1 ?
Gli-Sufu block: -9; 697 NFkB inh: 6; SMARCA2 act: 13*; Jurkat NFkB inh: 7; SMARCA2 act conf: -2; GAL4-VP16 Luc: 2

How did Cc1cccc2nc(=S)n(C(=O)c3ccco3)n12 do in these assays?
Gli-Sufu block: -70; 697 NFkB inh: -128; esBAF inh: 75*; SMARCA2 act: 8.6*; Jurkat NFkB inh: -88; SMARCA2 act conf: 7; GAL4-VP16 Luc: 14*

How did CC(=O)c1ccc(-c2cnc3c(NC=O)cc(-c4ccc(N5CCN(C)CC5)cc4)cn23)cc1 do in these assays?
esBAF inh: 5; SMARCA2 act: 12*; SMARCA2 act conf: 16*; GAL4-VP16 Luc: 4

What do the screens show for `CCN(CC)c1ccc(C=Nc2cccnc2Cl)c(O)c1`?
Gli-Sufu block: 2; 697 NFkB inh: 4; esBAF inh: 3; SMARCA2 act: -1; Jurkat NFkB inh: -8

What do the screens show for `N/N=C(/Cc1nc2ccccc2[nH]1)c1ccc([N+](=O)[O-])cc1`?
Gli-Sufu block: 5; 697 NFkB inh: -93; SMARCA2 act: 8.2*; Jurkat NFkB inh: -65; SMARCA2 act conf: 4; GAL4-VP16 Luc: 5.9*

Results for CN1CCN(Cc2nc3ccccc3c(=O)n2Cc2nc(-c3ccc4ccccc4c3)cs2)CC1 ?
Gli-Sufu block: 8; SMARCA2 act: 8.2*!; SMARCA2 act conf: 21*; GAL4-VP16 Luc: 0

Results for NS(=O)(=O)c1cc(C(=O)OC2CCOC2=O)ccc1Cl (configuration not stated) ?
Gli-Sufu block: -10; 697 NFkB inh: 8; esBAF inh: -2; SMARCA2 act: 0; Jurkat NFkB inh: 7

What do the screens show for `COC(=O)C[C@@H]1C[C@@H]2c3cc(NC(=O)Nc4ccc(C(F)(F)F)cc4)ccc3O[C@@H]2[C@H](CO)O1`?
esBAF inh: -8

How did Nc1nc2ccccc2n1/N=C/c1cccnc1 do in these assays?
Gli-Sufu block: 16; 697 NFkB inh: 18; SMARCA2 act: 0; Jurkat NFkB inh: -3

How did COc1ccc(C(=O)N2CCCC(O)C2)cc1OC1CCN(C(C)C)CC1 (configuration not stated) do in these assays?
Gli-Sufu block: -4; 697 NFkB inh: 13; SMARCA2 act: 8.2*; Jurkat NFkB inh: 0; SMARCA2 act conf: 4; GAL4-VP16 Luc: 1

How did Cc1noc(C)c1NC(=O)Nc1ccc2c(c1)C(=O)N([C@H](C)CO)C[C@H](C)[C@@H](CN(C)Cc1ccc3c(c1)OCO3)O2 do in these assays?
esBAF inh: 7

How did C[C@@H]1CCCCO[C@@H](CN(C)C(=O)NC2CCCCC2)[C@H](C)CN([C@@H](C)CO)C(=O)c2cc(NC(=O)Cc3ccccc3)ccc2O1 do in these assays?
esBAF inh: 20

What do the screens show for `Cc1ccc(O)c(N=Nc2ccc(S(=O)(=O)N3CCCC3)cc2)c1`?
Gli-Sufu block: 6; 697 NFkB inh: -62; esBAF inh: 4; SMARCA2 act: -1; Jurkat NFkB inh: -37

Results for Cc1cc(C)nc(N/N=C/C2=C(N3CCOCC3)C(=C\c3ccc(Cl)cc3)/CC2)n1 ?
Gli-Sufu block: 24; 697 NFkB inh: 5; SMARCA2 act: -3; Jurkat NFkB inh: 9

What do the screens show for `Cc1ccsc1/C=C1/SC(N2CC(C)OC(C)C2)=NC1=O` (configuration not stated)?
Gli-Sufu block: -4; 697 NFkB inh: 9; SMARCA2 act: 11*; Jurkat NFkB inh: -2; SMARCA2 act conf: 0; GAL4-VP16 Luc: 1

Results for CCCN1[C@H](C(=O)N[C@H](C)c2ccccc2)[C@@H](CO)[C@@H]2Cn3c(ccc(-c4ccc(F)cc4)c3=O)[C@@H]21 ?
esBAF inh: 3

What do the screens show for `Cc1ccc(S(=O)(=O)Nc2cccc3c2O[C@@H](CN(C)C(=O)Nc2c(C)noc2C)[C@H](C)CN([C@H](C)CO)C3=O)cc1`?
esBAF inh: -5

What do the screens show for `Nc1ccc(CCNc2ncnc3c2ncn3[C@@H]2O[C@H](CO)[C@@H](O)[C@H]2O)cc1`?
Gli-Sufu block: -19; 697 NFkB inh: 15; esBAF inh: -4; SMARCA2 act: -3; Jurkat NFkB inh: -8

Results for COc1ccccc1OCc1cc(C(=O)N(C)CCC2CCCCO2)no1 (configuration not stated) ?
Gli-Sufu block: -78; 697 NFkB inh: -86; esBAF inh: 76*; SMARCA2 act: 11*; Jurkat NFkB inh: -92; SMARCA2 act conf: 6; GAL4-VP16 Luc: 11*
